Assay results from PubChem BioAssay (NCI).
Compounds without any hit were thinned out: in the full panel of roughly 83,000, 20% have a hit.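 A percent growth of 40 corresponds to 60% growth inhibition; 0 means no net growth; -100 means all cells died. Active threshold: below 10.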 Activity calls are given as the source filed them.

How the values were obtained:
Test in all cases: NCI-60 one-dose screen, 48 h (100 = growth as untreated, 0 = no growth, -100 = all killed)
Settings in all cases: 10 µM unless noted
[1] = tested on: T-47D breast
[2] = tested on: BT-549 breast
[3] = tested on: MDA-MB-435 melanoma
[4] = tested on: SW-620 colon
[5] = tested on: MCF7 breast
[6] = tested on: HCT-116 colon
[7] = tested on: HCC-2998 colon
[8] = tested on: KM12 colon

Measured: growth

O=C(NNc1nc2cc(F)ccc2n2c(CN3CCC(O)C3)ccc12)c1cnccn1 (stereo not drawn)
active: [5] 8.92%
inactive: [1] 13% | [2] 29.5% | [3] 27.8% | [4] 24.6% | [6] 17.9% | [7] 38.5% | [8] 24.9%

CCOP(=O)(OCC)OC[C@]12CCC(C)(C)C=C1[C@H]1CC[C@@H]3[C@@]4(C)CC[C@H](OP(=O)(OCC)OCC)C(C)(C)[C@@H]4CC[C@@]3(C)[C@]1(C)CC2
inactive: [1] 13.5%
active: [2] -20.2% | [3] -38.4% | [4] -48.4% | [5] -47.5% | [6] -59.8% | [7] -50.9% | [8] 3.6%

C[C@@H]1C[C@H]2C(=O)O[C@@H](C)C(NC(=O)[C@H](Cc3cc(F)cc(F)c3)NC(=O)Nc3ccc(C4CC4)cc3F)C(=O)N3CCC[C@H]3C(=O)N3CCCC[C@H]3C(=O)N[C@@H](CO)C(=O)N2C1 (stereo partly drawn)
inactive: [1] 21.7% | [2] 27.6% | [3] 17.9% | [4] 35.8% | [5] 16.1% | [6] 10.6% | [7] 24% | [8] 38%

NC(=O)c1cccc(-n2ccc3cc(NC(=O)Nc4ccc(N5CCOCC5)c(C(F)(F)F)c4)ccc32)n1
inactive: [3] 10.5% | [7] 31.3%
active: [1] 1.29% | [2] -14.8% | [4] 4.98% | [5] 8.81% | [6] 0.168% | [8] -15.7%

CCO/C=N/C1=C(C#N)C(c2ccc(OC)cc2)c2sc3c(C)cccc3c2O1 (stereo not drawn)
inactive: [1] 34.5% | [2] 35.2% | [4] 33.5% | [5] 23.5% | [6] 12% | [7] 21.1% | [8] 19%
active: [3] -21.5%

CCn1c(SCC(=O)Nc2cccc(C(=O)/C=C/c3cc(OC)c(OC)c(OC)c3)c2)nc2ccccc2c1=O
inactive: [1] 49.3% | [2] 52.8% | [3] 36.7% | [4] 14.9% | [5] 19.9% | [7] 42.2% | [8] 44.6%
active: [6] -28.8%

N#Cc1ccccc1Cn1c2nc(=N)c3ccccc3c-2nc2ccccc21
inactive: [1] 66.8% | [2] 88% | [3] 70% | [4] 54.6% | [5] 34.7% | [6] 46.9% | [7] 60.2% | [8] 60.7%

N#Cc1cnc2ccc(-c3cnc(N)nc3)cc2c1N1CCc2cc(F)c(Cl)cc21
active: [1] 9.38% | [2] 3.1% | [3] -1.22% | [4] 9.24% | [5] 5.81% | [6] 2.24% | [7] -3.03% | [8] 7.85%

O=c1[nH]c2ccccc2cc1CSc1ccccc1Nc1nccc(-c2ccc(Cl)cc2)n1
inactive: [1] 93.3% | [2] 119% | [3] 99.9% | [4] 101% | [5] 81.1% | [6] 100% | [7] 114% | [8] 100%

CS(=O)(=O)c1ccc(-n2cc(/C=N/O)c(-c3ccccc3)n2)cc1
inactive: [1] 59.1% | [2] 60.7% | [3] 85.9% | [4] 104% | [5] 21.5% | [6] 92.1% | [7] 95.4% | [8] 96.9%

COc1ccc(NC2=C(Cl)C(=O)c3nc(C)ccc3C2=O)cc1OC
active: [3] -67.2%
inactive: [1] 14.9% | [2] 126% | [4] 72.2% | [5] 59% | [6] 55.8% | [7] 104% | [8] 98.2%

CCOC(=O)c1c(Nc2ccccc2)nn2c(-c3ccc(Cl)cc3)ccnc12
inactive: [1] 64.2% | [2] 103% | [3] 84.2% | [4] 84.2% | [5] 81.3% | [6] 61.1% | [7] 91% | [8] 89.1%

COc1cccc(/C=C(/C)c2ccc3cccc(OC)c3[o+]2)c1O
inactive: [1] 100% | [2] 85.1% | [3] 104% | [4] 106% | [5] 90.9% | [6] 102% | [7] 120% | [8] 99.1%

CC(=O)N(C)C1CCc2c(sc(NC(=O)c3ccc(C(C)(C)C)cc3)c2C(N)=O)C1 (stereo not drawn)
inactive: [1] 74% | [2] 88.2% | [3] 83.7% | [4] 58.2% | [5] 59.8% | [6] 65.1% | [7] 108% | [8] 64.9%

Cn1ccnc1C(=O)/C=C/c1ccc(NC(=O)c2ccc(F)cc2)cc1
inactive: [1] 22.5% | [2] 69.4% | [3] 43.1% | [4] 14.8% | [5] 18% | [7] 39.5% | [8] 24.8%
active: [6] 8.87%

CC(C)(C)CC(C)(C)n1nnnc1C(Nc1nccs1)c1cc2cccc3ccc4cccc1c4c32 (stereo not drawn)
inactive: [1] 75.4% | [2] 91.6% | [3] 102% | [4] 101% | [5] 75.3% | [6] 97.7% | [7] 103% | [8] 99.5%

Cc1ccc(-c2cc3nc(C(Cl)Cl)nc(-c4ccco4)n3n2)cc1
inactive: [1] 21.2% | [2] 86.5% | [3] 18.1%
active: [4] 8.55% | [5] 3.51% | [6] 1.68% | [7] -50% | [8] -21.3%

CC[C@]12C=CCN3CC[C@@]4(c5cc(NC(=O)COc6cc(O)c7c(=O)cc(-c8ccccc8)oc7c6)c(OC)cc5N(C)[C@H]4[C@@](O)(C(=O)OC)[C@@H]1OC(C)=O)[C@@H]32
active: [1] -60.5% | [2] -36.2% | [3] -44.7% | [4] 7.84% | [5] -44.3% | [6] -89.2% | [7] -98.2% | [8] -82.2%

Cc1ccc(C(=O)NN2C(=O)/C(=C/C=C/c3ccco3)SC2=S)cc1
inactive: [1] 95.4% | [2] 137% | [3] 90.7% | [4] 106% | [5] 82% | [6] 98.2% | [7] 107% | [8] 102%

Cc1ccc(-c2nnc(SCc3ccc(O)c4ncccc34)n2-c2ccccc2)cc1
active: [1] 5.79% | [3] 9.9% | [5] 4.47% | [6] 6.12% | [8] 2.4%
inactive: [2] 18.4% | [4] 12.9% | [7] 22.3%

O=C(CSc1nc2ccccc2c(=O)n1-c1ccccc1)Nc1cccc(C(=O)/C=C/c2ccccc2)c1
inactive: [1] 76.8% | [2] 112% | [3] 93.2% | [4] 90% | [5] 19% | [7] 113% | [8] 87.5%
active: [6] -13.7%

CNC(=O)c1cc(Oc2ccc3nc(NC(=O)c4ccc(N5CCOCC5)c(C(F)(F)F)c4)sc3c2)ccn1
inactive: [1] 86.1% | [2] 94% | [3] 88.4% | [4] 114% | [5] 70% | [6] 60.2% | [7] 96.3% | [8] 56.7%

Cc1cc2nc(C(Cl)Cl)nc(-c3cccs3)n2n1
inactive: [1] 30.6% | [2] 74.1% | [3] 26.3% | [4] 10.9% | [5] 12.1% | [6] 12.2%
active: [7] -54.4% | [8] -26.4%

CN1CCN(Cc2ccc(NC(=O)c3cncc(C#Cc4cnc5ccc(NCCCO)nn45)c3)cc2C(F)(F)F)CC1
active: [1] 1.95% | [2] -81.5% | [3] -39.8% | [4] -34.6% | [5] -34.5% | [6] -83.6% | [7] -9.99% | [8] -12.1%

CCc1cccc2c3c(sc12)C(c1ccc(OC)cc1)C(C#N)=C(/N=C/c1ccc(Cl)cc1)O3 (stereo not drawn)
inactive: [1] 12.9% | [2] 29.8% | [4] 39.4% | [5] 19.3% | [6] 13% | [7] 20% | [8] 22.7%
active: [3] -47.2%

Cc1cc(-c2ccc(Cl)cc2)n(Cc2nnc(SCC(=O)Nc3ccc(S(N)(=O)=O)cc3)n2C2CCCCC2)n1
inactive: [1] 108% | [2] 124% | [3] 109% | [4] 107% | [5] 91% | [6] 107% | [7] 110% | [8] 108%

Cc1ccc(S(=O)(=O)N(CC[C@@H]2C[C@H]2c2cc3ccccc3o2)S(=O)(=O)c2ccc(C)cc2)cc1
inactive: [1] 78.3% | [2] 98% | [3] 104% | [4] 95.2% | [5] 79.6% | [6] 92.5% | [7] 100% | [8] 103%

N#Cc1c(-c2cccs2)cc(-c2cnccn2)nc1SCC(=O)Nc1ccc(Br)cc1
inactive: [1] 96.2% | [2] 65.4% | [3] 74.4% | [4] 77.3% | [5] 66.6% | [6] 69% | [7] 99.7% | [8] 97.7%

c1ccc(C(c2nc3ncncc3[nH]2)N2CSc3nc4ncncc4n3C2)cc1 (stereo not drawn)
inactive: [1] 34.4% | [2] 73.1% | [3] 29.2% | [4] 79% | [5] 14.2% | [6] 41.5% | [7] 55.6% | [8] 51.7%

CCCCCCCn1cc2c(NCCc3ccccc3)ncnc2n1
inactive: [1] 94.5% | [2] 100% | [3] 96.6% | [4] 92.8% | [5] 86.9% | [6] 96.6% | [7] 116% | [8] 97%

NC(N)=Nc1ccc(Oc2cccc(Nc3ccc(Cl)cc3)c2)cn1
inactive: [1] 26.1% | [2] 65.7% | [3] 14.3%
active: [4] -71.8% | [5] -76.7% | [6] -73.4% | [7] -89.1% | [8] -92.6%
